# From PubChem BioAssay
# TDP1 cell noCPT – qHTS for Inhibitors of human tyrosyl-DNA phosphodiesterase 1 (TDP1): qHTS in cells in absence of CPT. 420,000 tested, 15% active. AID 686978, 2013. Potency, µM (titrated, usually from 46.2 µM), for inactives: at the top dose activity change, negative = growth inhibition, actives largely listed as inhibitors. DT40 Tdp1-/- hTDP1 cells, no CPT, ATP luminescence, 48 h; note: potency is the fitted concentration of half-maximal effect; nearly all actives have a fitted effect of over 55% in size
#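 Stably hTDP1-transfected Tdp1-null chicken DT40 cells were treated with library compounds minus camptothecin and grown for at least 48 hr at 37 °C, after which cellular ATP was quantified by luminescence.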
# HT1080 IDH1KD tx – qHTS for induction of synthetic lethality in tumor cells producing 2HG: qHTS for the HT-1080-IDH1KD cell line. AID 686971, 2013. HT-1080 IDH1 knockdown viability, ATP luminescence, 48 h. 360,000 tested, 2% active. Potency, µM (series often up to 46.1 µM), inactives show at the top dose activity, negative = toxicity, usual class: cytotoxic;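 note: potency is the fitted concentration of half-maximal effect; 0% = DMSO wells and -100% = cell-free medium wells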
#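 Viability of IDH1-knockdown HT-1080 fibrosarcoma cells was assessed by CellTiter-Glo after 48 h at 37 °C with titrated compound; concentration-effect curves were classified by fit quality and response size.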
# HT1080NT lethal – qHTS for induction of synthetic lethality in tumor cells producing 2HG: qHTS for the HT-1080-NT fibrosarcoma cell line | AID 686970, 2013 | HT-1080-NT fibrosarcoma viability, CellTiter-Glo ATP luminescence, 48 h | Potency, µM (highest dose often 46.1 µM), without a hit: at the highest dose activity, negative = less viability, usual class: cytotoxic | 360,000 tested, 1.6% active;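 note: NT is the 2HG producing partner of a matched IDH1 knockdown line; potency is the fitted concentration of half-maximal effect; 0% = DMSO-treated cells and -100% = media-only wells without cells; nearly all actives have a fitted effect of over 55% in size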
#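 Read-out is CellTiter-Glo luminescence after 10 minutes at room temperature, following 48 hours' compound treatment of HT-1080-NT cells (750 cells/well, RPMI, 5% FBS, 37 degrees C).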
# 12-LOX inh – Primary qHTS assay for inhibitors of human arachidonate 12S-lipoxygenase (ALOX12): Round 2. purified 12hLO, xylenol orange hydroperoxide absorbance. 580,000 tested, 1.1% active. Polyunsaturated fatty acid lipoxygenase ALOX12 (Homo sapiens), P18054. Potency, µM (titrated, usually from 108 µM), for the others: at the top dose activity change, negative = inhibition, actives largely listed as inhibitors; note: potency is the fitted concentration of half-maximal effect
# Target sequence (P18054 whole entry, looked up): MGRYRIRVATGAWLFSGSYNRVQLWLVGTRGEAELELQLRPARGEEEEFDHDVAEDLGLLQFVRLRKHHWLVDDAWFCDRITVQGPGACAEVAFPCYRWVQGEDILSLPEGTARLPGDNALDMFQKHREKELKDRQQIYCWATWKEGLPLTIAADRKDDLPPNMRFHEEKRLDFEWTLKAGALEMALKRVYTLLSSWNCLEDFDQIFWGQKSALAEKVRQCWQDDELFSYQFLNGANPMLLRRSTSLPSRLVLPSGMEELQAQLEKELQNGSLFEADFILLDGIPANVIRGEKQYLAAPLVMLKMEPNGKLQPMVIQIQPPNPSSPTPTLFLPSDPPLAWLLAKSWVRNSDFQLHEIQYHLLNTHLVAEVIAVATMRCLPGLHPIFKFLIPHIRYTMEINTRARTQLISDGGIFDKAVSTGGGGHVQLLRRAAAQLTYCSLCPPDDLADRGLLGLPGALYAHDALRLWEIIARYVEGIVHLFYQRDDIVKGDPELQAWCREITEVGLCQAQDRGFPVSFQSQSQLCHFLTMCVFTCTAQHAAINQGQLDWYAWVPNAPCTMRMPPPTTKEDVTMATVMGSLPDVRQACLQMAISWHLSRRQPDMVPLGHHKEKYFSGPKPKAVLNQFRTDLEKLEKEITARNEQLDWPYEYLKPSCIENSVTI
#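 Purified human 12hLO at 150 nM in 25 mM Hepes, 0.01% Triton X-100, pH 7.0, preincubated 15 min at room temperature with compound. Reaction started with 40 uM arachidonic acid, 30 min at room temperature. Hydroperoxide measured by Fe-xylenol orange, 573/405 nm absorbance ratio.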
# TDP1 cell CPT – qHTS for Inhibitors of human tyrosyl-DNA phosphodiesterase 1 (TDP1): qHTS in cells in presence of CPT; Potency, µM (titrated, usually from 46.2 µM), without a hit: at the highest dose activity change, negative = growth inhibition, hits mostly inhibitors; 420,000 tested, 12% active; AID 686979, 2013; chicken DT40 Tdp1-/-;hTDP1 cells + 20 nM CPT, ATP luminescence, 48 h; note: potency is the fitted concentration of half-maximal effect; nearly all actives have a fitted effect of over 55% in size
#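 Chicken DT40 Tdp1-/- cells stably complemented with human TDP1 were seeded at 400 cells/well in medium containing 20 nM camptothecin, exposed to pin-transferred compounds, and grown at 37 °C for at least 48 hr. Viability was read as ATP luminescence.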
# IL1B secr inh – qHTS for Inhibitors of Inflammasome Signaling: IL-1-beta AlphaLISA Primary Screen. THP-1 LPS/ATP IL-1B secretion, AlphaLISA, 16 h; stronger effect = lower value. activity change, % at 57.5 µM. 360,000 tested, 4.7% active. AID 743279, 2014; in the data active = activity change below about -50%; inconclusive = mostly about -30% to -49%
#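 THP-1 cells pretreated 1 hr with compounds (up to 57.5 uM final), then stimulated with LPS (250 ng/mL final) plus ATP (1.25 mM final); secreted IL-1B measured by AlphaLISA after 16 hr, decreased signal indicating inhibition.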
# The depositor's hits bear a star; u = inconclusive; x = not tested or not shown; [ ] = another dose, or the depositor's remark. The entries come from a sample that favours hits as a whole. Unless noted, calls come from the whole dose curve; as a rule, active = well fitted curve in the direction sought with a large enough effect; inconclusive = small, poorly fitted or top-dose-only effect, or another doubt; inactive = no such curve, though single readings can be large; an effect the other way counts as inactive or inconclusive. Unless noted, % is set by controls: 0 for no effect and ±100 for the full control effect.
SMILES,TDP1 cell noCPT,HT1080 IDH1KD tx,HT1080NT lethal,12-LOX inh,TDP1 cell CPT,IL1B secr inh
CC(Oc1ccccc1)C(=O)N1CCc2c(c(-c3nncn3C(C)C)nn2C)C1 (centres undefined),x,x,x,43.3%,x,x
Cc1cc(-c2cc(N)n(-c3ccccc3)n2)c(C)n1C1CCCC1,u,0.0%,u,3.5%,29.1µM*,-12.1
O=C(Nc1cccc(C(F)(F)F)c1)N[C@H]1CO[C@H]2[C@@H]1OC[C@@H]2n1cc(-c2ccccn2)nn1,x,x,x,-23.5%,x,x
Cc1ccc(S(=O)(=O)c2cn(Cc3ccccc3)c3cc(N4CCCCC4)c(F)cc3c2=O)cc1,16.4µM*,x,x,-17.1%,8.2µM*,x
O=C(N/N=C\c1ccccn1)c1ccccc1O,u,u,-2.7%,2.2%,14.6µM*,-122.8*
CC(=O)Nc1cncc(-c2cccc(C(=O)N3CCOCC3)c2)n1,6.51µM*,1.0%,-2.4%,-5.6%,-36.8%,-2.9
COc1ccc2c(c1)[C@H]1[C@H](CO2)[C@H](c2ccccc2)[C@]2(C)C(=O)Nc3cc(F)ccc3C(=O)N12,18.4µM*,u,u,-0.1%,u,u
O=C(Nc1nc2c(s1)CCCC2)c1cc(-c2ccncc2)nc2ccccc12,16.4µM*,-4.7%,-7.8%,-25.8%,u,15.3
Cc1ccc(N2C(=O)c3ccccc3C2C(=O)c2cc(C)ccc2O)cc1 (centres undefined),u,-28.5%,-27.6%,u,u,u
COc1ccc(-c2cc(C(F)(F)F)nc(SCC(=O)Nc3ccc(C(C)=O)cc3)n2)cc1,u,x,x,0.0%,20.6µM*,x
COc1ccc(C2CC(c3ccccc3)=NN2c2ccc(S(N)(=O)=O)cc2)cc1 (centres undefined),u,u,u,u,-13.3%,u
COc1ccc2cc(C(=O)C3CCCN(C(=O)c4csnn4)C3)ccc2c1 (centres undefined),u,11.9%,14.6%,1.4%,-19.9%,-0.9
O=C1CSC(=S)N1Cc1ccccc1,20.6µM*,-7.7%,-2.9%,-19.3%,u,-9.7
C=Cc1ccc(CSc2nc(-c3ccc(C)cc3)nc3c2Cc2c(CO)cnc(C)c2O3)cc1,16.4µM*,x,x,u,14.6µM*,x
O=C(NCc1nnc2n1C(C(=O)NCCc1ccc(Cl)cc1)CC2)C1CC1 (centres undefined),x,x,x,1.6%[6.33 µM],x,x
O=C(NCCO)c1nc(-c2ccc(COc3ccc4c(c3)OCO4)cc2)no1,x,x,x,-9.8%,x,x
Fc1ccc(N/N=C/C=C/c2ccccc2)c(F)c1,u,-1.3%,-0.6%,39.8µM*,u,u
N#Cc1ccc(C(=O)NCC(c2ccco2)N2CCCCC2)cc1 (centres undefined),4.7%,14.7%,8.1%,416.8%,3.7%,8.3
Nc1cc(F)ccc1C(=O)OCc1cccc(Cl)c1,x,x,x,-33.4%,x,x
O=[N+]([O-])c1ccc(/C=N/N=C(c2ccccc2)c2ccccc2)cc1,x,x,x,-0.9%,x,x
Cc1ccc2c(COC(=O)c3cc(S(=O)(=O)N(C)C)ccc3NCCO)cc(=O)oc2c1,x,x,x,-14.1%,x,x
CC(=O)c1cccc(-c2ccnc3c2CC(C(=O)Nc2ccc4c(c2)OCO4)O3)c1 (centres undefined),2.31µM*,2.31µM*,u,13.0%,4.11µM*,-11.3
Cc1c(Cl)cccc1-n1nc(C)c2c(C)cc(=O)n(CC(=O)NCc3ccccc3)c21,-31.1%,x,x,-0.7%,-20.9%,x
CCOC(=O)c1ccc(-n2c(-c3ccco3)nc3ccccc3c2=O)cc1,18.4µM*,15.5%,4.5%,0.0%,11.6µM*,10.2
O=C(Nc1c(C(=O)Nc2cccc(C(F)(F)F)c2)oc2ccccc12)c1cc(=O)c2ccccc2o1,u,x,x,3.4%,4.11µM*,x
